# The whole screen tested about 290,000 compounds, of which about 27,000 (9.3%) were called active. The full list was thinned out, with actives kept by preference. A number with no mark means an inactive call. Rule as the data show it: active = inhibition mostly above about 28% (no sharp cut-off); inactive = mostly below about 43%.
# Test: A qHTS for Small Molecule Inhibitors of Shiga Toxin; also: 0% is about no effect
# Details: Vero cells, Shiga toxin protein synthesis inhibition reporter; at 38.7 µM, active compounds read high
row,Compound,inhibition
1,CC(C)[C@@H]1COC(c2cccc(C3=N[C@H](C(C)C)CO3)c2)=N1,46.5% (active)
2,O=C1N/C(=C/c2cccn2-c2ccccc2)C(=O)N1c1cccc(Cl)c1,60.1% (active)
3,CCc1c(C)nc2cc(-c3cccs3)[nH]n2c1=O,153% (active)
4,Cc1cc(NC(=O)CSc2nc(=O)cc(N)n2-c2ccc(F)cc2)no1,9.91%
5,COc1cccc(/C=N/Nc2ncc(C(F)(F)F)cc2Cl)c1O,-37.7% (active)
6,CC(C)[C@H](NC(=O)N1c2ccccc2NC(=O)[C@@H]1C(C)C)C(=O)N[C@H](C(=O)O)c1ccccc1,3.44%
7,CCOc1ccc(C2C(C#N)=C(N)N(N(C)C)C3=C2C(=O)CCC3)cc1 (configuration not stated),-5.92%
8,COc1ccc(C(CNC(=O)COc2ccccc2OC)N2CCCCC2)cc1 (configuration not stated),-20.7%
9,CC1=NN(c2ccccc2)C(=O)C1C(=O)c1ccc([N+](=O)[O-])cc1 (configuration not stated),27.4%
10,O=C(C[n+]1cc(Br)cc2ccccc21)c1ccc(F)cc1,-6.12%
11,Cc1cc(C)c(C#N)c(SCc2ccc3c(c2)OCO3)n1,26.6%
12,Cn1c(CCN2CCCCCC2)nc2cc(NC(=O)Nc3ccccc3)ccc21,73.3% (active)
13,CCOc1ccc(C(=O)Nc2c3c(nn2-c2ccccc2)CS(=O)(=O)C3)cc1,-5.21%
14,COc1ccc(C(=O)NC(C)Cn2nc(C)cc2C)cc1OC1CCN(C(C)=O)CC1 (configuration not stated),-5.64%
15,Cc1ccc(-c2nc(CS(=O)(=O)CC(=O)NCc3ccc4c(c3)OCO4)c(C)o2)cc1,-3.19%
16,CC(=O)Nc1cccc(C(=O)OCN2C(=O)c3ccccc3C2=O)c1,-7.54%
17,CCn1c(CC(=O)Nc2ccccc2)nnc1SCC(=O)N1CCOCC1,-10.2%
18,Cc1c(NC(=O)c2cccnc2)c(=O)n(-c2ccccc2)n1C,12.2%
19,O=C(C1CCN(S(=O)(=O)c2ccc(Br)s2)CC1)N1CCN(c2ccccc2)CC1,14.2%
20,O=C(CCC(=O)N/N=C/c1ccc(Br)o1)N/N=C/c1ccc(Br)o1,5.62%
21,COC(=O)COc1ccc2c(c1C)O/C(=C\c1ccco1)C2=O,15%
22,CCc1cc(=O)oc2c(C)c(OCC(=O)NCCN3CCOCC3)ccc12,-2.76%
23,COc1cccc(C(=O)CC(=O)C(=O)Nc2ccc([N+](=O)[O-])cc2C)c1,4.12%
24,Cc1ccccc1C(=O)N1CCN(c2ccc(NC(=O)c3cccs3)cc2)CC1,-18.3%
25,CCC(Cc1ccccc1)NS(=O)(=O)c1ccc2c(c1)NC(=O)CS2 (configuration not stated),1.38%
26,CCCCCc1ccc(-c2ccc(C(=O)O)cc2)nc1,71.9% (active)
27,COC(=O)c1cccc(N2C(=O)C3C4C=CC(CC4)C3C2=O)c1 (configuration not stated),0.962%
